Experimental data as given in PubChem BioAssay.
A number with no mark means an inactive call. How the calls were made is not given here.

How the values were obtained:
[1] = test system: Aerobactin synthetase IucA (Klebsiella pneumoniae hvKP1); assay: Biochemical IucA enzyme inhibition primary screen of the Spectrum library (AID 1346200); conditions: malachite green pyrophosphate, A620, at 8 µM, stronger effect = lower value;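 further: 100% = wells without compound and 0% = wells lacking enzyme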
[2] = test system: Aerobactin synthetase IucA (Klebsiella pneumoniae, hypervirulent); assay: IucA enzyme inhibition, biochemical, LOPAC library, absorbance readout (AID 1346212); conditions: IucA enzyme assay, absorbance (OD) readout; stronger effect = lower value;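 tested at 8 µM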;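 further: 100% = no compound wells and 0% = no enzyme wells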

For COC(=O)C[C@H]1C(C)(C)C(=O)[C@@H]2CC3=C4CC(=O)O[C@@H](c5ccoc5)[C@]4(C)CCC3C1(C)C2=O (stereo partly specified), the activity remaining [1] was 102%.

In the case of CC1=C2C(=CO[C@H](C)[C@H]2C)C(=O)C(C(=O)O)=C1O, the activity remaining [1] is reported as 94.3%.

Compound CCNC(=O)CC[C@H](N)C(=O)O has an activity remaining [1] of 119%.

C=C(C)[C@H]1CC=C(C(=O)O)CC1 gave an activity remaining [1] of 120%.

Compound O=C(CCc1ccc(O)cc1)c1c(O)cc(O)cc1O[C@@H]1O[C@H](CO)[C@@H](O)[C@H](O)[C@H]1O has an activity remaining [1] of 105%.

CC(C)C1CCC(C(=O)N[C@@H](Cc2ccccc2)C(=O)O)CC1 (stereo partly specified) gave an activity remaining [1] of 118%.

For CC1(C)C2CC[C@]3(C)C(C(=O)C=C4[C@@H]5C[C@@](C)(C(=O)O)CC[C@]5(C)CC[C@]43C)[C@@]2(C)CC[C@@H]1OC(=O)CCC(=O)O (stereo partly specified), the activity remaining [1] was 120%.

Work on COC(=O)[C@]1(C)CC[C@]2(C)CC[C@]3(C)C4=CCc5c(cc(O)c(O)c5C)[C@]4(C)CC[C@@]3(C)C2C1 (stereo partly specified) yielded an activity remaining [1] of 106%.

In the case of C=C1C2CC[C@@]3(C)[C@H](c4ccoc4)OC(=O)C[C@]13O[C@H]1CC(O)C(C)(C)C(CC(=O)OC)[C@@]21C (stereo partly specified), the activity remaining [1] is reported as 86.1%.

Compound CN1CCN(C(c2ccccc2)c2ccccc2)CC1 has an activity remaining [1] of 113%.

In the case of CC(=O)CC(=O)CCC(=O)O, the activity remaining [1] is reported as 102%.

Compound CC1CCC(NC(=O)N(CCCl)N=O)CC1 (stereo unspecified) has an activity remaining [1] of 106%.

Compound CC(=O)O[C@@H]1C=C[C@@]2(C)C(C[C@@H](OC(C)=O)[C@@]3(C)C4=CC(=O)O[C@@H](c5ccoc5)[C@]4(C)CCC23)C1(C)C (stereo partly specified) has an activity remaining [1] of 82.6%.

CCN(CCCc1ccccc1)CCCc1ccccc1 was tested, and the activity remaining [1] was 109%.

For C=CC(C1=CC(=O)C(OC)=CC1=O)c1ccc(OC)cc1 (stereo unspecified), the activity remaining [1] was 109%.

In the case of CN1CCc2cccc3c2C1Cc1ccc(O)c(O)c1-3 (stereo unspecified), the activity remaining [1] is reported as 87.4%.

CC(Cc1ccc(O)c(O)c1)(NN)C(=O)O (stereo unspecified) showed an activity remaining [1] of 111%.

CCCC(=O)O[C@]1(C(=O)CO)CCC2[C@@H]3CCC4=CC(=O)CC[C@]4(C)C3[C@@H](O)C[C@@]21C (stereo partly specified) gave an activity remaining [1] of 79%.

C[n+]1ccccc1/C=N/O gave an activity remaining [1] of 117%.

Work on Oc1cc(O)c2c(c1)O[C@H](c1cc(O)c(O)c(O)c1)[C@H](O)C2 yielded an activity remaining [1] of 116%.

CC1(C)C(=O)CC[C@@]2(C)C1C[C@@H](O)[C@@]1(C)C3=CC(=O)O[C@@H](c4ccoc4)[C@]3(C)CCC21 (stereo partly specified) was tested, and the activity remaining [1] was 111%.

Work on C#C[C@]1(O)CCC2C3CCC4=CC(=O)CC[C@@H]4C3CC[C@@]21CC (stereo partly specified) yielded an activity remaining [1] of 123%.

With CCOC(=O)[C@H](CCc1ccccc1)N[C@H](C)C(=O)N1C2CCCCC2C[C@H]1C(=O)O (stereo partly specified) the activity remaining [1] was 119%.

COc1cc(OC)c(C(C)=O)c(O)c1C gave an activity remaining [1] of 101%.

In the case of Cc1onc(-c2ccccc2)c1C(=O)NC1C(=O)N2[C@@H]1SC(C)(C)[C@@H]2C(=O)O (stereo partly specified), the activity remaining [1] is reported as 106%.

For CC(C)=CC1C(CO)C1(C)C (stereo unspecified), the activity remaining [1] was 86.3%.

CC(C)CCCC(C)C1CCC2C3CC(=O)[C@H]4C[C@@H](O)CC[C@]4(C)C3CC[C@]12C (stereo partly specified) showed an activity remaining [1] of 121%.

With Cc1cc(O)c(C=O)c2c1C(=O)Oc1c(COC(=O)/C=C/C(=O)O)c(O)c(C(=O)O)c(C)c1O2 the activity remaining [1] was 93.9%.

COc1ccc(-c2cc(=O)c3c(O)cc(O[C@@H]4O[C@H](CO[C@H]5O[C@H](C)[C@@H](O)[C@H](O)[C@@H]5O)[C@@H](O)[C@H](O)[C@H]4O)cc3o2)cc1O gave an activity remaining [1] of 90.7%.

N=c1ccn2c(n1)O[C@@H]1[C@@H](O)[C@H](CO)O[C@@H]12 gave an activity remaining [1] of 97.5%.

Compound COc1cc(C)c2c(c1C=O)Oc1c(c(C)c(O)c3c1C(O)OC3=O)OC2=O (stereo unspecified) has an activity remaining [1] of 114%.

Compound CC[C@H](C)C(=O)O[C@H]1CCC=C2C=C[C@H](C)C(CCC3C[C@@H](O)CC(=O)O3)[C@H]21 (stereo partly specified) has an activity remaining [1] of 102%.

In the case of CCOc1ccc(C(=O)c2ccc(OC)c(O)c2O)cc1, the activity remaining [1] is reported as 109%.

O=C1CC[C@]23/C=C/C(=O)NCCCCNCCCNC(=O)/C=C/c4ccc(c2c4)O[C@@H]3C1 showed an activity remaining [1] of 117%.

Compound COc1ccc2c(c1)CCC1C2CC[C@@]2(C)C1CC[C@@H]2O (stereo partly specified) has an activity remaining [1] of 111%.

With C[N+]12CCC(CC1)C(OC(=O)C(O)(c1ccccc1)c1ccccc1)C2 (stereo unspecified) the activity remaining [1] was 111%.

Cc1coc2c1C(=O)C(=O)c1c-2ccc2c1CCCC2(C)C showed an activity remaining [1] of 103%.

O=C(O)c1ccccc1 was tested, and the activity remaining [1] was 115%.

COc1cc(OC)c2c(c1Cl)OC1(C2=O)C(O)=CC(=O)CC1C (stereo unspecified) gave an activity remaining [1] of 107%.

CC(C)CCCC(C)C1CCC2C3=CC[C@H]4C[C@@H](O)CC[C@]4(C)C3CC[C@@]21C (stereo partly specified) was tested, and the activity remaining [1] was 114%.

With O=c1cc(-c2ccccc2)oc2cc(O)c(O)c(O)c12 the activity remaining [1] was 122%.

COc1cc(O)c(C(=O)c2ccccc2)cc1O was tested, and the activity remaining [1] was 107%.

C/C=C/c1ccc(OC)cc1 showed an activity remaining [1] of 98.6%.

NC(=O)c1ncn(C2O[C@H](CO)[C@@H](O)[C@H]2O)c1N (stereo partly specified) showed an activity remaining [1] of 99.1%.

COc1ccc(-c2cc(=O)c3c(O)cc(OC)c(OC)c3o2)c(OC)c1 showed an activity remaining [1] of 94.3%.

In the case of C[C@H]1O[C@@H](O[C@H]2[C@@H](O)C[C@H](O[C@H]3[C@@H](O)C[C@H](O[C@H]4CC[C@]5(C)C6C[C@@H](O)[C@]7(C)[C@@H](C8=CC(=O)OC8)CC[C@]7(O)C6CC[C@@H]5C4)O[C@@H]3C)O[C@@H]2C)C[C@H](O)[C@@H]1O (stereo partly specified), the activity remaining [1] is reported as 118%.

Compound Cc1cccc(CN2CCN(C(c3ccccc3)c3ccc(Cl)cc3)CC2)c1 (stereo unspecified) has an activity remaining [1] of 95.5%.

With NCC[C@@H](O)C(=O)N[C@@H]1C[C@H](N)[C@@H](O[C@H]2O[C@H](CN)[C@@H](O)[C@H](O)[C@H]2O)[C@H](O)[C@H]1O[C@H]1O[C@H](CO)[C@@H](O)[C@H](N)C1O (stereo partly specified) the activity remaining [1] was 113%.

With CCOC(=O)[C@H](CCc1ccccc1)N[C@H]1CCc2ccccc2N(CC(=O)O)C1=O the activity remaining [1] was 123%.

Compound O=C(O)CCC(=O)OC[C@@H](NC(=O)C(Cl)Cl)[C@H](O)c1ccc([N+](=O)[O-])cc1 has an activity remaining [1] of 110%.

For CC[C@]1(O)CC2CN(CCc3c([nH]c4ccccc34)[C@@](C(=O)OC)(c3cc4c(cc3OC)N(C=O)[C@H]3[C@@](O)(C(=O)OC)[C@H](OC(C)=O)[C@]5(CC)C=CCN6CC[C@]43[C@@H]65)C2)C1 (stereo partly specified), the activity remaining [1] was 82.4%.

CCOc1ccc2nc3cc(N)ccc3c(N)c2c1 showed an activity remaining [1] of 96.1%.

Work on CCCc1nc(C(C)(C)O)c(C(=O)OCc2oc(=O)oc2C)n1Cc1ccc(-c2ccccc2-c2nn[nH]n2)cc1 yielded an activity remaining [1] of 121%.

For CC1(C)S[C@@H]2C(N3C(=O)[C@@H](c4ccccc4)NC3(C)C)C(=O)N2[C@H]1C(=O)O (stereo partly specified), the activity remaining [1] was 108%.

With NCc1ccc(S(N)(=O)=O)cc1 the activity remaining [1] was 114%.

COc1cc(OC)c2c(=O)c(O)c(-c3ccc(OC)c(OC)c3)oc2c1 showed an activity remaining [1] of 107%.

In the case of CC(=O)O[C@@H]1CC2C(C)(C)[C@@H](O)CC[C@]2(C)C2CC[C@@]3(C)[C@H](c4ccoc4)OC(=O)[C@H]4O[C@]43[C@@]21C (stereo partly specified), the activity remaining [1] is reported as 124%.

With O=C(CCBr)N1CCN(C(=O)CCBr)CC1 the activity remaining [1] was 107%.

For CN1C(C)(C)CCCC1(C)C, the activity remaining [1] was 82.7%.

For Cc1ncc(CO)c(CO)c1O, the activity remaining [1] was 102%.

Oc1c(I)cc(I)c2cccnc12 showed an activity remaining [1] of 102%.

Work on CCC(=O)NCC[C@@H]1CCc2ccc3c(c21)CCO3 yielded an activity remaining [1] of 120%.

CC(C)CCCC(C)C1CCC2C3C[C@@H](O)[C@@]4(O)C[C@@H](O)CC[C@]4(C)C3CC[C@]12C (stereo partly specified) showed an activity remaining [1] of 123%.

For COc1cc2c(cc1O)[C@@H](Cc1ccc(O)cc1)[N+](C)(C)CC2, the activity remaining [1] was 75.4%.

With CCCc1cc(C(N)=S)ccn1 the activity remaining [1] was 110%.

For COc1cc(O)c(C(=O)/C=C/c2ccc(O)c(OC)c2)c(OC)c1, the activity remaining [1] was 77.4%.

For Cc1c(Cl)cccc1Nc1ccccc1C(=O)O, the activity remaining [1] was 82.9%.

Compound O=C(NCO)c1cccnc1 has an activity remaining [1] of 113%.

Cc1cc(C2CCCCC2)n(O)c(=O)c1 was tested, and the activity remaining [1] was 95.7%.

For Cc1cc(OC(=O)c2c(C)cc(O)cc2O)cc(O)c1C(=O)O, the activity remaining [1] was 115%.

CC(=O)O[C@H]1C[C@@H](OC(C)=O)C(C)(C)C2C[C@@H](OC(C)=O)[C@]3(C)C([C@H](OC(C)=O)C[C@@]4(C)[C@H](c5ccoc5)OC(=O)[C@H]5O[C@]543)[C@]21C (stereo partly specified) gave an activity remaining [1] of 104%.

CCCCCCc1ccc(O)cc1O was tested, and the activity remaining [1] was 124%.

Work on C[C@@H]1CC2C3CCC4=CC(=O)C=C[C@]4(C)[C@@]3(F)[C@@H](O)C[C@]2(C)[C@@]1(O)C(=O)CO (stereo partly specified) yielded an activity remaining [1] of 119%.

CC1(C)CC[C@]2(C(=O)O)CC[C@]3(C)C(=CCC4[C@@]5(C)CC[C@H](O)[C@@](C)(CO)C5CC[C@]43C)C2C1 (stereo partly specified) was tested, and the activity remaining [1] was 97.3%.

For COC(=O)[C@]1(C)CCC[C@]2(C)c3ccc(C(C)C)cc3C(=O)CC12 (stereo partly specified), the activity remaining [1] was 89.3%.

NC(=O)c1ccc([N+](=O)[O-])cc1Cl gave an activity remaining [1] of 107%.

For COc1ccc(-c2cc(=O)c3cc(OC)ccc3o2)cc1, the activity remaining [1] was 95.7%.

COC(=O)[C@@H]1OC(=O)C2OC23[C@@]1(C)CCC1[C@]2(C)C(C[C@H](O)[C@]13C)C(C)(C)[C@H](OC(C)=O)C[C@@H]2OC(C)=O (stereo partly specified) was tested, and the activity remaining [1] was 111%.

Work on O=C(CCCCCCCCCCCCC1CCCC1)Nc1ccc(S(=O)(=O)c2ccc(NC(=O)CCCCCCCCCCCCC3CCCC3)cc2)cc1 yielded an activity remaining [1] of 94.8%.

Compound CCCCOc1cc(CC2CNC(=O)N2)ccc1OC (stereo unspecified) has an activity remaining [1] of 115% and a remaining activity [2] of 110%.
